Reference: PubChem BioAssay (NCATS)
Results filed as inconclusive are left out. Calls of active or inactive are those of the source. Unless noted, no rule for the calls is given here.

Tests used:
[1] = qHTS profiling of the MIPE4 collection as inhibitors of Plasmodium falciparum (3D7) proliferation (AID 743344);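 also: scaled between DMSO vehicle wells and 0.29 µM artemisinin as full inhibition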; details: P. falciparum 3D7 in erythrocytes, SYBR Green DNA fluorescence, 72 h; at 28.5 µM unless noted
Procedure, shortened: (§1)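 Parasite DNA was quantified by SYBR Green I fluorescence (ex 485, em 535 nm) after overnight lysis in saponin/Triton buffer at room temperature. Cultures at 0.3% parasitemia and 2.5% hematocrit were first exposed to compound for 72 h at 37 C; signals were normalised to artemisinin (0.29 uM) and vehicle wells.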

[2] = qHTS profiling of the MIPE4 collection as inhibitors of Plasmodium falciparum (DD2) proliferation (Rep 2) (AID 743346); details: P. falciparum Dd2 in erythrocytes, SYBR Green DNA, 72 h; at 28.5 µM unless noted
Procedure, shortened: as §1

[3] = qHTS profiling of the MIPE4 collection as inhibitors of Plasmodium falciparum (HB3) proliferation (AID 743347);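 also: plate controls were DMSO vehicle wells for no effect and artemisinin wells for full effect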; details: P. falciparum HB3 in erythrocytes, SYBR Green DNA, 72 h; at 28.5 µM unless noted
Procedure, shortened: as §1

[4] = High-throughput drug toxicity screening in the BPDCN cell line Gen2.2 (AID 1224824); details: Gen2.2 BPDCN cells; at 45.8 µM (top of the series) unless noted;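 also: cells exposed to compounds for 48 h before reading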
Procedure, shortened: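 Readout is ATP luminescence from Gen2.2 cells after two days of drug exposure in serum-containing medium at 37 °C. Values express percent activity, with vehicle defining full signal and 9.2 uM bortezomib defining zero.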

[5] = High-throughput drug toxicity screening in the BPDCN cell line Cal-1 (AID 1224825); details: Cal-1 BPDCN cell viability, qHTS; at 45.8 µM (top of the series) unless noted
Procedure, shortened: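 Viability of the BPDCN line Cal-1 is measured as ATP-based luminescence (CellTiter-Glo) following 48 h incubation with compounds. Percent activity uses DMSO-treated wells as 100% and 9.2 uM bortezomib as 0%.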

[6] = qHTS assay for measurement of the activity of small molecule inhibitors on Zika virus induced Caspase-3 activity in human iPSC derived neural progenitor cells (hNPCs) (AID 1224857; active = well fitted curve in the direction sought with a large enough effect; an effect the other way counts as inactive or inconclusive; also: nearly all actives have a fitted effect of over 65% in size; also: potency is read from the fitted curve at half-maximal effect)
Procedure, shortened: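 In medium with heparin 2 ug/ml and cyclopamine 2 uM, hNPCs (350 cells/well) received compound for one hour and then Zika virus at 2 FFU/cell; caspase activity was measured by Caspase-Glo 3/7 luminescence 6 h post-infection.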

[7] = qHTS assay for measurement of the activity of small molecule inhibitors on Zika virus induced Caspase-3 activity in human astrocytoma cells (AID 1224859; active = well fitted curve in the direction sought with a large enough effect; an effect the other way counts as inactive or inconclusive; also: potency is read from the fitted curve at half-maximal effect)
Procedure, shortened: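 A cell-based luminescent caspase-3/7 assay used SNB-19 cells infected with ZIKV (2 FFU/cell) for 6 h following 1 h compound pretreatment.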

[8] = qHTS Screen of the MIPE 4.0 Collection Against Ewings Sarcoma (RDES) (AID 1259252; active = well fitted curve in the direction sought with a large enough effect; an effect the other way counts as inactive or inconclusive; also: nearly all actives have a fitted effect of over 35% in size; also: potency is read from the fitted curve at half-maximal effect)
Procedure, shortened: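 Here, cells in 5% FBS RPMI were exposed for two days (48 h) to compound dilutions added four hours after plating. ATP-based CellTiter-Glo luminescence measured viability, normalized to vehicle and no-cell blanks.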

[9] = qHTS profiling of the MIPE4 collection as inhibitors of Plasmodium falciparum (DD2) proliferation (AID 743345); details: P. falciparum Dd2 in erythrocytes, SYBR Green DNA, 72 h; at 28.5 µM unless noted
Procedure, shortened: as §1

[10] = qHTS Assay for Identifying Gametocytocidal Compounds (AID 743244; active = well fitted curve in the direction sought with a large enough effect; an effect the other way counts as inactive or inconclusive;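 also: % is scaled to controls: 0 for no effect and ±100 for the full control effect; actives lower the fluorescent signal which means gametocytes are killed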); details: P. falciparum 3D7 stage III-V gametocytes, alamarBlue, 72 h; max response: stronger effect = lower value
Procedure, shortened: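 In this qHTS viability screen, late-stage 3D7 gametocytes are incubated with compound for 72 h, then with alamarBlue for 24 h; reduced resorufin fluorescence marks killing.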

[11] = qHTS profiling for inhibitors of Plasmodium falciparum (3D7) proliferation (AID 743322);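 also: infected erythrocytes exposed to compound for 72 h before lysis; 100% = DMSO vehicle wells and 0% = 0.29 µM artemisinin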; details: P. falciparum 3D7 proliferation; at 28.7 µM (top of the series) unless noted
Procedure, shortened: as §1

[12] = qHTS profiling for inhibitors of Plasmodium falciparum (DD2) proliferation (AID 743323); details: lower = more inhibition; at 28.7 µM (top of the series) unless noted
Procedure, shortened: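 1536-well qHTS; infected RBCs 0.3% parasitemia/2.5% Hct final; cpd 72 h 37 C 5% CO2; lysis buffer + SYBR Green I, o/n RT dark; FI 485/535; norm. to 0.29 uM artemisinin and DMSO, plate-stack corrected.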

[13] = qHTS profiling for inhibitors of Plasmodium falciparum (HB3) proliferation (AID 743324; active = well fitted curve in the direction sought with a large enough effect; an effect the other way counts as inactive or inconclusive;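 also: 100% = DMSO vehicle wells and 0% = artemisinin-treated control wells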); details: Plasmodium falciparum HB3 blood-stage proliferation; at 28.7 µM (top of the series) unless noted
Procedure, shortened: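 SYBR Green fluorescence (485 ex/535 em) of lysed cultures, incubated overnight at room temperature in the dark, quantifies parasite DNA. Infected erythrocytes at 0.3% parasitemia and 2.5% hematocrit were exposed 72 h; values normalized to DMSO and 0.29 uM artemisinin controls.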

Row | SMILES | parasite growth, % of DMSO control [1] [%] | parasite growth, % of control (lower = inhibition) [2] [%] | growth, % of control [3] [%] | cell viability, % of control (lower = more cytotoxic) [4] [%] | viability (% of control) [5] [%] | Potency [6] | Potency [7] | Potency [8] | parasite growth remaining, % of DMSO control (lower = more inhibition) [9] [%] | max response [10] | remaining parasite growth % (stronger effect = lower value) [11] [%] | activity, percent of control [12] [%] | remaining proliferation (% of control), lower = more inhibition [13] [%]
1 | CN(CC=CC#CC(C)(C)C)Cc1cccc2ccccc12 | 15 | 14.9 | 14.6 | 194 | 115 | inactive | inactive | inactive | – | – | – | – | –
2 | CCCCC(C)(C)[C@H](O)C=C[C@H]1[C@H](O)CC(=O)[C@H]1CC=CCCCC(=O)O | – | 39.2 | 75.8 | 29.2 | 11.7 | inactive | inactive | inactive | – | – | – | – | –
3 | CN1C(=O)C[C@H](C(=O)N[C@@H](Cc2cnc[nH]2)C(=O)N2CCC[C@@H]2C(N)=O)NC1=O | – | – | – | 61 | 29.3 | inactive | inactive | 20.9 µM (active) | 33.3 | – | – | – | –
4 | FC(F)(F)c1ccc(C=Cc2nc(COc3ccc(CCCCn4ccnn4)cc3)co2)cc1 | 77.3 | 62.6 | 83.1 | 102 | 17.8 | inactive | inactive | 0.059 µM (active) | – | – | – | – | –
5 | C[C@]12C=CC(=O)C=C1CC[C@@H]1[C@@H]2[C@@H](O)C[C@@]2(C)[C@@H]1CC[C@]2(O)C(=O)CO | – | 86.4 | 78 | 87.5 | 14.3 | inactive | inactive | inactive | 100 | – | – | – | –
6 | CC[C@H]1OC(=O)[C@H](C)[C@@H](O[C@H]2C[C@@](C)(OC)[C@@H](O)[C@H](C)O2)[C@H](C)[C@@H](O[C@@H]2O[C@H](C)C[C@H](N(C)C)[C@H]2O)[C@](C)(O)C[C@H](C)C(=NOCOCCOC)[C@H](C)[C@@H](O)[C@]1(C)O | 53.1 | 47.3 | 82.6 | 129 | 113 | inactive | inactive | inactive | – | – | – | – | –
7 | Oc1ccc(C=Cc2cc(O)cc(O)c2)cc1 | – | 40.6 | 13 | 240 | 39.4 | 11.8 µM (active) | 6.62 µM (active) | 18.7 µM (active) | – | – | – | – | –
8 | CNC(=O)c1cc(Oc2ccc(NC(=O)Nc3ccc(Cl)c(C(F)(F)F)c3)c(F)c2)ccn1 | 5.25 | 11.8 | 4.74 | 16.6 | 31.5 | inactive | inactive | – | 33.1 | 21.4% (inactive) | 1.04 | 5.46 | 1.38
9 | COc1c(C)c2c(c(O)c1CC=C(C)CCC(=O)O)C(=O)OC2 | – | 13.7 | 7.33 | 94.4 | 16.3 | inactive | inactive | 3.72 µM (active) | – | – | – | – | –
10 | C=CC(=O)Nc1cccc(Sc2nc(Nc3ccc(N4CCN(C)CC4)cc3)ncc2Cl)c1 | – | 6.26 | 1.99 | 8.4 | 2.56 | inactive | inactive | 18.7 µM (active) | 10.2 | – | – | – | –
11 | CCN1CCN(c2ccc(Nc3cc(N(C)C(=O)Nc4c(Cl)c(OC)cc(OC)c4Cl)ncn3)cc2)CC1 | – | 8.62 | 2.41 | 147 | 90.9 | inactive | inactive | inactive | 5.88 | – | – | – | –
12 | O=C(O)CCNc1cc(N2CCc3ccccc3CC2)nc(-c2ccccn2)n1 | – | 20.6 | 5.23 | 158 | 91.6 | inactive | inactive | 26.4 µM (active) | 48.3 | – | – | – | –
13 | COc1ccc(-c2cc(=O)c3c(O)cc(O[C@@H]4O[C@H](CO[C@@H]5O[C@@H](C)[C@H](O)[C@@H](O)[C@@H]5O)[C@@H](O)[C@H](O)[C@@H]4O)cc3o2)cc1O | 30.1 | 33.2 | 23.4 | 93 | 111 | inactive | inactive | 18.7 µM (active) | – | – | – | – | –
14 | OC1CCC(Nc2ncc3nc(Nc4c(F)cc(F)cc4F)n([C@@H]4CCOC4)c3n2)CC1 (some centres not stated) | 38.4 | 59.6 | 43.4 | 62.2 | 13.2 | inactive | inactive | 18.7 µM (active) | – | – | – | – | –
15 | CC(C)(O)CC(=O)NCCn1ccc2ncnc(Nc3ccc(Oc4cccc(C(F)(F)F)c4)c(Cl)c3)c21 | 11.6 | 23 | 9.01 | 75.3 | 61.4 | inactive | inactive | 0.935 µM (active) | – | – | – | – | –
16 | CO[C@H]1/C=C\O[C@@]2(C)Oc3c(C)c(O)c4c(O)c(c(C=NN5CCN(C6CCCC6)CC5)c(O)c4c3C2=O)NC(=O)C(C)=CC=C[C@H](C)[C@H](O)[C@@H](C)[C@@H](O)[C@@H](C)[C@H](OC(C)=O)[C@H]1C | 4.38 | 8.54 | 2.45 | 1.16 | 0.727 | inactive | inactive | 0.0418 µM (active) | – | – | – | – | –
17 | CN1CCC(COc2cnc(-c3cccc(Cn4nc(-c5cccc(C#N)c5)ccc4=O)c3)nc2)CC1 | 10.4 | 15.3 | 4.54 | 92.7 | 5.37 | inactive | inactive | 7.43 µM (active) | – | – | – | – | –
18 | Cn1cnc(-c2cc3nccc(Oc4ccc(NC(=S)NC(=O)Cc5ccccc5)cc4F)c3s2)c1 | – | 28.5 | 12 | 131 | 8.37 | inactive | inactive | 20.9 µM (active) | 23.6 | – | – | – | –
19 | CC1=C(C(=O)Nc2cc3cn[nH]c3cc2F)C(c2ccc(C(F)(F)F)cc2)CC(=O)N1 (configuration not stated) | – | 7.16 | 5.72 | 88.7 | 58 | inactive | inactive | 1.48 µM (active) | 8.5 | – | – | – | –
20 | O=C(Nc1ccccc1)Nc1ccc(-c2ccc(C(=O)[C@H]3CCC[C@H]3C(=O)O)cc2)cc1 | – | 32 | 51.7 | 28.8 | 107 | inactive | inactive | 14.8 µM (active) | 78.7 | – | – | – | –
21 | CC1CNc2c(cccc2S(=O)(=O)N[C@@H](CCCN=C(N)N)C(=O)N2CC[C@@H](C)C[C@@H]2C(=O)O)C1 (some centres not stated) | 82.3 | 101 | 86.9 | 225 | 6.64 | inactive | inactive | 9.35 µM (active) | – | – | – | – | –
